Data on 31 sequences can be found in the supplement of paper PMC3545927.

The assay has as its target furin, P09958. Briefly: furin cleavage Z-score vs untreated control; higher = more cleavage, active = 3.5 or more, inactive = 1 or less, 8 variable residues between constant flanks. The method in brief: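 Peptides 8 residues long, fused to a cDNA oligonucleotide, were fixed to magnetic beads by the N-terminus and exposed to purified furin. The 0.01 ml reactions contained 50 mM HEPES pH 7.5 with CaCl2 and NaCl at 1:10 enzyme:substrate and ran 7.5, 15 or 30 min. For the cleavage Z-score, log counts of sequenced released DNA were compared with furin-free reactions, lowess-adjusted and scaled by median absolute deviation.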

The list shows a part of the results. The true hit rate is not given.

Chain of furin, P09958 (P09958 whole entry, the tested form may be a part): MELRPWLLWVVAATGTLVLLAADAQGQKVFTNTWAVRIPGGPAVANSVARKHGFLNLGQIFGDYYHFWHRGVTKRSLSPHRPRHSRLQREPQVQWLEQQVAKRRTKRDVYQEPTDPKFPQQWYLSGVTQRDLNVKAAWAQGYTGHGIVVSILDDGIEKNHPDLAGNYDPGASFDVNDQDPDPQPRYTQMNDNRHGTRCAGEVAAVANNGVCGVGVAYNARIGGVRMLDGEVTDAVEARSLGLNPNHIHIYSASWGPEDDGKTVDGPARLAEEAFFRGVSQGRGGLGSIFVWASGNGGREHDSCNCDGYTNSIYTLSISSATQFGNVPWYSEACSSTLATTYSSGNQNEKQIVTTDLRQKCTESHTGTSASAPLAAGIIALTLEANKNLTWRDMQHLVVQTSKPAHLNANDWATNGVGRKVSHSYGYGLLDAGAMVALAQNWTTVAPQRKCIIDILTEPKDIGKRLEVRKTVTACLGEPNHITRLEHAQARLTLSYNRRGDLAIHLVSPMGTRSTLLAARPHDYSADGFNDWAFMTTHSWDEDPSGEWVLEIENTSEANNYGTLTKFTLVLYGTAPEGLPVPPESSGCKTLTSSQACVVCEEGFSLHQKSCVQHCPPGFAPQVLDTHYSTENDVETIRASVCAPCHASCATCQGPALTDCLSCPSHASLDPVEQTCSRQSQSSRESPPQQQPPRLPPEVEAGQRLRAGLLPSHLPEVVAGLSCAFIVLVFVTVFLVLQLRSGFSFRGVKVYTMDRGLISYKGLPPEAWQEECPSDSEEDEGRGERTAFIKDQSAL

On to CAPLEVIKGGAGNASASA [HC851], for which the “furin cleavage Z-score” value (7.5 min) came to 1.06, the “furin cleavage Z-score” value (15 min) is 0.444 (inactive) and the “furin cleavage Z-score” value (30 min) was 0.579 (inactive).
As for CACHCGAEITAGNASASA [HC1175], the “furin cleavage Z-score” value by setting is: (7.5 min) -0.983 (inactive); (15 min) -1.4 (inactive); (30 min) -0.977 (inactive).
The matching figures for CATAQRRRRSAGNASASA [FS-877]: 8.41 (active), 7.47 (active) and 6.08 (active).
Consider CAPAARRRRSAGNASASA [FS-1146], for which the “furin cleavage Z-score” value by setting is: (7.5 min) 11.4 (active); (15 min) 10.2 (active); (30 min) 8.82 (active).
As to CALAARGARLAGNASASA [FS-682], the “furin cleavage Z-score” value reads like this: (7.5 min) -1.17 (inactive); (15 min) 0.199 (inactive); (30 min) 0.619 (inactive).
As for CAPAARFKKFAGNASASA [FS-367], the “furin cleavage Z-score” value reads like this: (7.5 min) -0.438 (inactive); (15 min) -0.599 (inactive); (30 min) -0.45 (inactive).
On to CALAARRRRSAGNASASA [FS-264], for which the “furin cleavage Z-score” value by setting is: (7.5 min) 10.9 (active); (15 min) 11 (active); (30 min) 8.11 (active).
For the sequence CAVFKRRRRSAGNASASA [FS-1101], the “furin cleavage Z-score” value by setting is: (7.5 min) 12.7 (active); (15 min) 11.3 (active); (30 min) 8.61 (active).
For CATALRRARSAGNASASA [FS-200], the “furin cleavage Z-score” value runs as follows: (7.5 min) 1.48; (15 min) 0.619 (inactive); (30 min) 0.983 (inactive).
Take CAELEVVTSTAGNASASA [HC2272]: the “furin cleavage Z-score” value was -0.698 (inactive) (7.5 min), -0.669 (inactive) (15 min) and -1.12 (inactive) (30 min).
With CAYEMEECSQAGNASASA [HC1789], the “furin cleavage Z-score” value is, setting by setting: (7.5 min) 0.403 (inactive); (15 min) -0.566 (inactive); (30 min) 1.37.
On to CANLLPAILSAGNASASA [HC1101], for which the “furin cleavage Z-score” value by setting is: (7.5 min) -0.111 (inactive); (15 min) 0.993 (inactive); (30 min) -0.0781 (inactive).
On the same counts, the results for CANWSPTTALAGNASASA [HC323] are -0.0824 (inactive), -0.415 (inactive) and -0.513 (inactive).
CAAQLLRIPQAGNASASA [HC328]: the “furin cleavage Z-score” value is, setting by setting: (7.5 min) -1 (inactive); (15 min) 1.5; (30 min) 0.847 (inactive).
For the sequence CAMEECSTHLAGNASASA [HC1738], the “furin cleavage Z-score” value (7.5 min) was 0.958 (inactive), the “furin cleavage Z-score” value (15 min) was 0.401 (inactive) and the “furin cleavage Z-score” value (30 min) was 0.22 (inactive).
For the sequence CAVTPCSGSWAGNASASA [HC1830], the “furin cleavage Z-score” value reads like this: (7.5 min) -0.794 (inactive); (15 min) -0.739 (inactive); (30 min) -0.453 (inactive).
Regarding CATAQRHRRYAGNASASA [FS-628], the “furin cleavage Z-score” value runs as follows: (7.5 min) 8.01 (active); (15 min) 10.1 (active); (30 min) 9.56 (active).
With CAAKAKRRRSAGNASASA [FS-744], the “furin cleavage Z-score” value is, setting by setting: (7.5 min) 10.8 (active); (15 min) 11.8 (active); (30 min) 8.83 (active).
With CAKDSRFFRYAGNASASA [FS-808], the “furin cleavage Z-score” value reads like this: (7.5 min) 0.318 (inactive); (15 min) -0.509 (inactive); (30 min) 1.08.
On to CAEKAVERRSAGNASASA [FS-1191], for which the “furin cleavage Z-score” value reads like this: (7.5 min) 0.591 (inactive); (15 min) 2.02; (30 min) 0.505 (inactive).
Regarding CAGNITRVESAGNASASA [HC1280], the “furin cleavage Z-score” value reads like this: (7.5 min) -0.34 (inactive); (15 min) -0.548 (inactive); (30 min) 1.72.
For CARFARLRRVAGNASASA [FS-853], the “furin cleavage Z-score” value is 4.92 (active) (7.5 min), 7.36 (active) (15 min) and 5.85 (active) (30 min).
For the sequence CAYVSRLRRVAGNASASA [FS-1441], the “furin cleavage Z-score” value was 4.8 (active) (7.5 min), 5.42 (active) (15 min) and 4.8 (active) (30 min).
As to CAPEARLRRVAGNASASA [FS-839], the “furin cleavage Z-score” value reads like this: (7.5 min) 0.0356 (inactive); (15 min) 3.09; (30 min) 2.39.
Consider CALVCCSMSYAGNASASA [HC1985], for which the “furin cleavage Z-score” value is -0.475 (inactive) (7.5 min), -0.242 (inactive) (15 min) and 0.0858 (inactive) (30 min).
For the sequence CAHGPTPLLYAGNASASA [HC970], the “furin cleavage Z-score” value (7.5 min) is -1.77 (inactive), the “furin cleavage Z-score” value (15 min) is -1.23 (inactive) and the “furin cleavage Z-score” value (30 min) was -0.927 (inactive).
In the case of CARGKRFRPRAGNASASA [FS-2209], the “furin cleavage Z-score” value was -0.464 (inactive) (7.5 min), 0.0565 (inactive) (15 min) and 0.308 (inactive) (30 min).
On to CARGKRELRMAGNASASA [FS-2933], for which the “furin cleavage Z-score” value is 7.15 (active) (7.5 min), 8.97 (active) (15 min) and 10 (active) (30 min).
For CAAACRAAGLAGNASASA [HC1521], the “furin cleavage Z-score” value was -0.658 (inactive) (7.5 min), -1.9 (inactive) (15 min) and -0.337 (inactive) (30 min).
With CARFKKNAGLAGNASASA [FS-2258], the “furin cleavage Z-score” value (7.5 min) was 0.96 (inactive), the “furin cleavage Z-score” value (15 min) was -0.927 (inactive) and the “furin cleavage Z-score” value (30 min) was 0.128 (inactive).
The matching figures for CARGKREAGLAGNASASA [FS-1950]: 10.7 (active), 12 (active) and 9.85 (active).
